Test [1] concerns PRMT1 (protein arginine N-methyltransferase 1). Nature of the test: PRMT1 binders on small-molecule microarrays, primary screen, biochemical, small-molecule microarray, 635 nm fluorescence (AID 1088).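 Also: binding of Prmt1 protein to compounds spotted on small-molecule microarray slides.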 The settings on record: small-molecule microarray binding, higher = more signal.
Test [2] is described as follows: yeast growth modulation, basal conditions, primary screen, YJM789 clinical isolate, OD600, 24 h (AID 1089).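 Also: growth of clinical yeast isolate S. cerevisiae YJM 789 seeded 1000 cells per well; test concentration not given here.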 The following applies: S. cerevisiae YJM789 growth, higher = more signal, called active from +8 up or from −8 down.
Test [3] is described as follows: fission yeast growth modulation, primary screen, strain 972, OD600, 24 h, no modulator (AID 1090).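 Also: basal condition with compound alone and no growth modifier present; test concentration not given here.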 The following applies: S. pombe 972 growth, higher = more signal, called active from +8 up or from −8 down.
The nature of test [4]: S. cerevisiae growth modulation with rapamycin, primary screen, strain BY4716, OD600, 96 h (AID 1091). Also: test concentration not given here. The settings on record: higher = more signal, called active from +8 up or from −8 down.
Test [5] has as its target Torsin-1A-interacting protein 2 (Homo sapiens) (UniProt Q8NFQ8). Nature of the test: LULL1 binders on small-molecule microarray, primary screen, cell lysate, human LULL1 lysate, 635/667 nm fluorescence (AID 1092).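 Also: probe is lysate of COS7 cells overexpressing human LULL1; score merges per-feature 667 nm fluorescence with signal-to-noise.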 The settings on record: hLULL1 lysate binding, 635 nm fluorescence, higher = more signal.
The nature of test [6]: E. coli growth modulation, two-sided OD650, primary screen, E. coli filamentation project, strain DRC41, 24 h (AID 1093).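 Also: MC1000 strain lacking acrAB efflux and sulA so SOS filamentation is blocked; test concentration not given here.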 The settings on record: OD650, 24 h, higher = more signal, called active from +8 up or from −8 down.
Test [7] in a line: small-molecule microarray binders of probe aLefty2, primary screen, biochemical, biotinylated probe, 635/667 nm fluorescence (AID 1094).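 Also: score merges spot fluorescence near 667 nm with spot signal-to-noise ratio.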 The settings on record: higher = more signal.
The subject of test [8] is Noggin (protein binding on small-molecule microarray). As to the kind of experiment: Noggin binders on small-molecule microarray, primary screen, biochemical, 635/667 nm fluorescence (AID 1095).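 Also: score merges 667 nm feature fluorescence with signal to noise over triplicate slides.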 The following applies: 635 nm fluorescence, higher = more signal.
Test [9] deals with Neurogenic locus notch homolog protein 3 (Homo sapiens) (UniProt Q9UM47). As to the kind of experiment: NOTCH3 binders on small-molecule microarray, primary screen, biochemical, 635/667 nm fluorescence (AID 1096). The settings on record: NOTCH3 binding, 635 nm fluorescence, higher = more signal.
A short description of test [10]: small-molecule microarray binders of probe aEGFR, primary screen, biochemical, biotinylated probe, 635/667 nm fluorescence (AID 1097).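 Also: probe is a biotinylated anti-EGFR antibody binding compounds printed on slides; score combines fluorescence near 667 nm and signal to noise of each spot.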 The following applies: higher = more signal.
In test [11] the test system is Plasmodium falciparum Sir2 (PF13_0152, Sir2A). As to the kind of experiment: pfSir2 binders on small-molecule microarrays, primary screen, biochemical, small-molecule microarray, 635 nm fluorescence (AID 1098).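 Also: score merges spot fluorescence intensity with its signal-to-noise ratio.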 The settings on record: small-molecule microarray binding, fluorescence 635 nm; higher = more signal.
Test [12] can be described thus: small-molecule microarray binders of probe aDKK1, primary screen, biochemical, biotinylated probe, 635/667 nm fluorescence (AID 1099).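 Also: score merges 667nm spot fluorescence with signal to noise across triplicate slides; reference of the scale not given here.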 The settings on record: higher = more signal.
Test [13] can be described thus: small-molecule microarray binders of probe aCHRDL2, primary screen, biochemical, biotinylated probe, 635/667 nm fluorescence (AID 1100). The settings on record: higher = more signal.
A short description of test [14]: splicing luciferase reporter signal modulators, primary screen, spliceosome inhibition project, cell-based, HEK293, splice +/- reporter (AID 1101).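 Also: HEK293 cells carrying a splicing-competent luciferase reporter gene; test concentration not given here.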 The settings on record: luminescence, 24 h, higher = more signal, called active from +8 up or from −8 down.
Test [15] addresses Fibroblast growth factor 10 (Homo sapiens) (UniProt O15520). Nature of the test: FGF10 binders on small-molecule microarrays, primary screen, biochemical, small-molecule microarray, 635 nm fluorescence (AID 1102). The following applies: FGF10 binding, fluorescence 635 nm, higher = more signal.
The test system of test [16] is glycogen synthase kinase-3 (GSK3A per assay name; protocol says GSK3B). Nature of the test: GSK3 binders on small-molecule microarrays, primary screen, biochemical, small-molecule microarray, 635 nm fluorescence, GSK3A (AID 1103). Also: the record names both GSK3A and GSK3B. The settings on record: small-molecule microarray binding, fluorescence 635 nm; higher = more signal.
Test [17] concerns the target Epidermal growth factor receptor (Homo sapiens) (UniProt P00533). Nature of the test: EGFR binders on small-molecule microarrays, primary screen, biochemical, small-molecule microarray, 635 nm fluorescence (AID 1104).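 Also: score merges 667 nm emission intensity with spot signal to noise over triplicate slides.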 The following applies: EGFR binding, higher = more signal.
For test [18], the target named is Follistatin-related protein 3 (Homo sapiens) (UniProt O95633). Nature of the test: FSTL3 binders on small-molecule microarrays, primary screen, biochemical, small-molecule microarray, 635 nm fluorescence (AID 1105).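 Also: score merges emission near 667 nm and signal to noise per printed spot across three slides.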 The settings on record: FSTL3 binding, higher = more signal.
The target of test [19] is Dickkopf-related protein 1 (Homo sapiens) (UniProt O94907). As to the kind of experiment: DKK1 binders on small-molecule microarrays, primary screen, biochemical, small-molecule microarray, 635 nm fluorescence scan (AID 1106).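 Also: score merges emission near 667 nm with signal to noise over three replicate slides.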 The following applies: DKK1 binding, higher = more signal.
In test [20] the test system is Inhibin beta A chain (activin A). Nature of the test: INHBA (activin A) binders on microarrays, primary screen, biochemical, small-molecule microarray, 635 nm fluorescence scan (AID 1107).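 Also: mouse activin A protein probed at 4.33 µg/mL on printed slides; score merges bound-protein fluorescence near 667 nm with spot signal-to-noise.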 The following applies: small-molecule microarray binding, higher = more signal.

Molecules are shown by their SMILES. Activity calls are given as the source filed them.

For 5 compounds, composite z-score and z-score results are on record in PubChem BioAssay.

Chain of Dickkopf-related protein 1 (Homo sapiens) (O94907 whole entry, looked up): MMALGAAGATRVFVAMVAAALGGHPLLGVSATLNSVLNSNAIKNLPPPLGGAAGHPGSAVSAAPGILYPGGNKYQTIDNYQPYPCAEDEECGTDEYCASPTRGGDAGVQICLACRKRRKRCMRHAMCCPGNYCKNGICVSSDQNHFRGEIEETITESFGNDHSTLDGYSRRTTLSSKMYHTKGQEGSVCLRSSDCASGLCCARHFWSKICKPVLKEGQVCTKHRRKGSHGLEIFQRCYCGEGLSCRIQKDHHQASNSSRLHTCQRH
Chain of Epidermal growth factor receptor (Homo sapiens) (P00533 whole entry, looked up): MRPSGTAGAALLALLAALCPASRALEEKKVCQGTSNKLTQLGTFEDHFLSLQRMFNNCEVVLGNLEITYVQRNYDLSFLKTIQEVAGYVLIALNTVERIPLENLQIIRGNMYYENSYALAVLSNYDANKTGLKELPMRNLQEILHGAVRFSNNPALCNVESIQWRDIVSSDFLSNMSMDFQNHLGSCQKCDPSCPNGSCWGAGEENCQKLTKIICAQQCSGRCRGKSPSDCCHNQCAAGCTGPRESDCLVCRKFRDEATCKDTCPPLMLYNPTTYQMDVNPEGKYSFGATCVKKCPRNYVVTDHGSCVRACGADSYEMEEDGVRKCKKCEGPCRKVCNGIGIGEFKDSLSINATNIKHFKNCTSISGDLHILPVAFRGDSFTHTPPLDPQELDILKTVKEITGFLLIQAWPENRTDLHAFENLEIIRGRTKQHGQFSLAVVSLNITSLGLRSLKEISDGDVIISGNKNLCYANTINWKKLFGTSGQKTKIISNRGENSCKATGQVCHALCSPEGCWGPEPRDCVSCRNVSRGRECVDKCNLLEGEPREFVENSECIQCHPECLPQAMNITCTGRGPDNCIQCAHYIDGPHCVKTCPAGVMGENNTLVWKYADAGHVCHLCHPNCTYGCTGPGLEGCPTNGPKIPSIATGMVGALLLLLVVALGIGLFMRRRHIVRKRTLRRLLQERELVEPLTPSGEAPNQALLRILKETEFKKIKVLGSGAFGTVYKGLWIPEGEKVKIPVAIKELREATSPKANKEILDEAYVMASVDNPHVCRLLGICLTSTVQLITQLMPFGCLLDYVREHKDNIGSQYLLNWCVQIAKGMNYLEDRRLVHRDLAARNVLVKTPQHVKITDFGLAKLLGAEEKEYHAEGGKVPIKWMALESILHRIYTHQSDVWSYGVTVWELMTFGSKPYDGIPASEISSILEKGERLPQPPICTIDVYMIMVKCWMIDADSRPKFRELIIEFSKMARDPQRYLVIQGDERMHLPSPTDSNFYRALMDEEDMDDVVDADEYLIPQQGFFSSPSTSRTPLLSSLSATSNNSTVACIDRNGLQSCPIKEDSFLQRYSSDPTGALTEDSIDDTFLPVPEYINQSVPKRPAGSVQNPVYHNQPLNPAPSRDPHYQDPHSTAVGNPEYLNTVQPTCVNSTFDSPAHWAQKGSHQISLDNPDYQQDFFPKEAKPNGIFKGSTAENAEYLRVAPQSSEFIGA
Chain of Follistatin-related protein 3 (Homo sapiens) (O95633 whole entry, looked up): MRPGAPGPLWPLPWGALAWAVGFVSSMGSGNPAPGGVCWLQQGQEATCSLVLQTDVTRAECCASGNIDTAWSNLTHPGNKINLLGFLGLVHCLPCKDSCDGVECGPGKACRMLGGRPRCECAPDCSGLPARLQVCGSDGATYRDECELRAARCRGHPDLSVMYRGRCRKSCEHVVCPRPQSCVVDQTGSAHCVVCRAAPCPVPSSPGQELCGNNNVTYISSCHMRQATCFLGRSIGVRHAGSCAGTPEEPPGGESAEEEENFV
Chain of Fibroblast growth factor 10 (Homo sapiens) (O15520 whole entry, looked up): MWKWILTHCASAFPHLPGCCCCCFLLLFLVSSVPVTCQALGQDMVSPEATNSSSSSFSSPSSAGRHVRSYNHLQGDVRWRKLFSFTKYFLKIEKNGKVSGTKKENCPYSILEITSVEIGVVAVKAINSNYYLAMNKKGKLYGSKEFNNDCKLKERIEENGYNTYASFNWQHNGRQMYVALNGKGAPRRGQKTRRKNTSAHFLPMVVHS
Chain of Torsin-1A-interacting protein 2 (Homo sapiens) (Q8NFQ8 whole entry, looked up): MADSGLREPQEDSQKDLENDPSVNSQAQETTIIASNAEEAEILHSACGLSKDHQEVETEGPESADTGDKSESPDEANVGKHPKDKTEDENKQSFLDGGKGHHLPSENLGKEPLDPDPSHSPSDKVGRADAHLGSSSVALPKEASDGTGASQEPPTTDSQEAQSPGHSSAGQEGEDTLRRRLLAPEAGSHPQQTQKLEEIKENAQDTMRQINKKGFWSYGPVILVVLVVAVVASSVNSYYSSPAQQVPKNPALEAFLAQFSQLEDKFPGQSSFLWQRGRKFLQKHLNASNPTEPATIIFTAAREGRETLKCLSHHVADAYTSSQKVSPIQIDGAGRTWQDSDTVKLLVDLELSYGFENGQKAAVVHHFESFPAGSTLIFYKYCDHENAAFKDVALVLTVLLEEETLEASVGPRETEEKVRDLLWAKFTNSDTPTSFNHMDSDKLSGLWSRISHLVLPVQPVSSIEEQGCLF
Chain of Neurogenic locus notch homolog protein 3 (Homo sapiens) (Q9UM47 whole entry, looked up): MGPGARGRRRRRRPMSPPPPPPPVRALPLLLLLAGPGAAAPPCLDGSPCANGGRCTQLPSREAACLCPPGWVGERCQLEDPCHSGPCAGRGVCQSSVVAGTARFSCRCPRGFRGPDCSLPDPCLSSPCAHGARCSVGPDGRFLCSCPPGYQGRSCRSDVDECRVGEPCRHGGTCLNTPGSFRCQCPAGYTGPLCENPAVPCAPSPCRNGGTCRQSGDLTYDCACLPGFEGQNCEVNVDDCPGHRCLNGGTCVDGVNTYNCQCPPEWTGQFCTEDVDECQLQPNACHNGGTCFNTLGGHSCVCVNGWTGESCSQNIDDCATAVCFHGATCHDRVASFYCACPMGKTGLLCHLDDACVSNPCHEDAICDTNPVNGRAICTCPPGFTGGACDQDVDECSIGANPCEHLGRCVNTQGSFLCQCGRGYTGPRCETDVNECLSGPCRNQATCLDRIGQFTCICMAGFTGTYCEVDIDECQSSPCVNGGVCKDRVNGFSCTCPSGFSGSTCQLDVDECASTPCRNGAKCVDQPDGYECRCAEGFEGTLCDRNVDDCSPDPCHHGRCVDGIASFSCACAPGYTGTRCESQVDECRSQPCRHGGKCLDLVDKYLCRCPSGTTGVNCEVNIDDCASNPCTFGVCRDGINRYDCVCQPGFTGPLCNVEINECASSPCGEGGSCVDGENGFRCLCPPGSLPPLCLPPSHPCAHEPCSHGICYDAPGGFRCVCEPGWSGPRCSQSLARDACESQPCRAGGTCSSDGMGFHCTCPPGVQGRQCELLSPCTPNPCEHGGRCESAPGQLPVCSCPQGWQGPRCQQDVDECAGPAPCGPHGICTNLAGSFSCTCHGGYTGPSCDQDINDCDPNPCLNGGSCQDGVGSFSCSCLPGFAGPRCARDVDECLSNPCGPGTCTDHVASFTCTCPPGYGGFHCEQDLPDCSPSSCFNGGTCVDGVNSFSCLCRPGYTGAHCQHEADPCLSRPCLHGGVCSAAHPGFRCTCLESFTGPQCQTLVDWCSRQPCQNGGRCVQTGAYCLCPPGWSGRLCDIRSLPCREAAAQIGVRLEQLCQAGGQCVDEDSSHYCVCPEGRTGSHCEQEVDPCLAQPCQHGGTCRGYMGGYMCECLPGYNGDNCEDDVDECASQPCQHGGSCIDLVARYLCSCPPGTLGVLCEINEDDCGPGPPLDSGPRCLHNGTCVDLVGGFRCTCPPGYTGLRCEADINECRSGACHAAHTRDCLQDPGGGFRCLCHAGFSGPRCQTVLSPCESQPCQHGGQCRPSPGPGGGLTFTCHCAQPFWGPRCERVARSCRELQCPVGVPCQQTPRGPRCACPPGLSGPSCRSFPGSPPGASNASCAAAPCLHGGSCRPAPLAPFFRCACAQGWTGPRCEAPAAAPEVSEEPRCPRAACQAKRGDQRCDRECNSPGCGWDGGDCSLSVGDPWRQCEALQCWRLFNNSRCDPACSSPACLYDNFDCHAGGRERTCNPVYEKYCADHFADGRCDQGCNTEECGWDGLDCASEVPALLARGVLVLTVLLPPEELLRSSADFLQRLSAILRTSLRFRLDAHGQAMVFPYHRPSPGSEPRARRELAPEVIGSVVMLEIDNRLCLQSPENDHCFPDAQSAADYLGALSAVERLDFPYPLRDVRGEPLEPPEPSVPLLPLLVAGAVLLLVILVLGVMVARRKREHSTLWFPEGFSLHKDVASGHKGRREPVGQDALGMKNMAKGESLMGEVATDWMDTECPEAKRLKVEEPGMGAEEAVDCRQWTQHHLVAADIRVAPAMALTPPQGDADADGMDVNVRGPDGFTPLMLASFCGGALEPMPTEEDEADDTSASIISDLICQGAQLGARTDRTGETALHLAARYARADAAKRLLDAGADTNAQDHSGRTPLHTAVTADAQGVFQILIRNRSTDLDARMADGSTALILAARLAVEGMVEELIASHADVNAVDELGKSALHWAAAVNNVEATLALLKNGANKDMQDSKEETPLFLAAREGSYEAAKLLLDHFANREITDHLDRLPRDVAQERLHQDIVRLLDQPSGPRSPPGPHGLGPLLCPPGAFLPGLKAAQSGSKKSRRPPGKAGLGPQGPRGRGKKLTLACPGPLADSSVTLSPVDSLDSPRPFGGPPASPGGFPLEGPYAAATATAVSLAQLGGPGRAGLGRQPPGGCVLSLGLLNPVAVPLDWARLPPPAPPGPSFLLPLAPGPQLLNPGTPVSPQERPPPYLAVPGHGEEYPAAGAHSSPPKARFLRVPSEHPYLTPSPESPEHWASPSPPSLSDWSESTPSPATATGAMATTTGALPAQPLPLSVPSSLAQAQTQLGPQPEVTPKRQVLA

For the compound `CO[C@H]1COC(=O)[C@@H]2CCCN2C(=O)[C@@H](C)COC(=O)CC=C[C@@H]1C`, the composite z-score in test [1] is 1.47; in [5] it was -0.652; in [7] it was -0.238; in [8], 0.927; in [9] it was 0.665; in [10], 0.0082. Besides, the composite z-score in [11] was 0.474; in [12], -0.342; in test [13], -0.919; in test [15], 0.618; in test [16], 1.05; in [17] it was 1.15. Also, the composite z-score in [18] was 1.11; in test [19], 1.1; in [20], -0.24. The z-score in [2] was -0.62 (inactive); in test [3] it was 0.0569 (inactive); in [4] it was -1.53 (inactive); in test [6], 0.264 (inactive); in test [14], 0.00841 (inactive).
Turning to `CC(CCC(=O)OC[C@H]1O[C@H](C#Cc2ccccc2)C=C[C@@H]1Oc1ccc(C)cc1)=NOC[C@@H](O)[C@H]1O[C@@H]2OC(C)(C)O[C@@H]2[C@H]1O`, the composite z-score in [1] is -0.753; in [5] it was 0.563; in [7] it was -0.352; in test [8], -0.333; in test [9] it was -1.74; in test [10], -0.342. Besides, the composite z-score in test [11] is 0.373; in [12], -0.339; in test [13], -0.505; in test [15], -0.369; in test [16], -0.579; in [17], -1.03. Further, the composite z-score was -0.638 in test [18], -0.335 in test [19] and 0.302 in [20]. Also, the z-score in [2] was 0.349 (inactive); in test [3], -0.0762 (inactive); in [4], 0.823 (inactive); in test [6] it was 0.142 (inactive); in test [14], 0.29 (inactive).
As to `CC(CCN1CCc2nc(-c3ccccc3)c(-c3ccccc3)cc2C1)=NOC(C)CN1CCCCc2nc(C)c(C)cc21` (stereo not given), the composite z-score in test [1] is 0.948; in test [5], 1.53; in test [7] it was -0.0813; in [8], 0.454; in [9], 0.905; in test [10], -0.0565. Further, the composite z-score was 0.646 in test [11]; -0.0421 in [12]; 0.318 in [13]; 0.593 in test [15]; 0.746 in test [16]; 0.964 in test [17]. The composite z-score in [18] came to 0.609; in test [19] it was 0.77; in test [20], 1.15. The z-score in test [2] is -1.03 (inactive); in test [3], -3.01 (inactive); in test [4] it was -3.08 (inactive); in [6], 0.74 (inactive); in [14], -0.0114 (inactive).
For `C/C=C\[C@@H](NCc1ccccc1Br)[C@@H](O)Cc1ccccc1`, the composite z-score in test [1] was -0.0523; in test [5], -0.0942; in test [7], 0.149; in test [8] it was -1.52; in [9], -0.735; in test [10], -0.455. Moreover, the composite z-score in test [11] was 0.556; in test [12], 0.41; in test [13], 1.19; in [15] it was -1.69; in test [16], -0.683; in test [17], -1.37. Moreover, the composite z-score is -1.69 in test [18], -1.58 in [19] and 0.0067 in test [20]. For the same compound, the z-score in test [2] is -1.81 (inactive); in test [3], -13.8 (active); in [4] it was -1.64 (inactive); in test [6] it was -0.734 (inactive); in test [14], -0.307 (inactive).
Regarding `CCN1C(=O)[C@H]2[C@H]3[C@H](O)C=CC(=O)[C@@H]3CC[C@H]2C1=O`, the composite z-score is -0.777 in test [1]; 0.0819 in [5]; -0.0961 in test [7]; 0.701 in [8]; 0.705 in test [9]; -0.094 in test [10]. In addition, the composite z-score in test [11] was 0.163; in test [12], -0.094; in test [13], -0.484; in test [15], 0.402; in test [16] it was 0.743; in [17] it was 0.378. Besides, the figures for the composite z-score in test [18], in test [19] and in test [20] were 0.548, 0.444 and -0.114, respectively. Moreover, the z-score is 0.0131 (inactive) in [2]; -0.373 (inactive) in test [3]; -0.624 (inactive) in test [4]; 0.255 (inactive) in test [6]; 0.403 (inactive) in test [14].
